Experimental data as given in PubChem BioAssay (NCATS).
Inconclusive results are not listed. Values without a mark were called inactive. The source made the active and inactive calls. The call rests on the fitted dose curve; in most records, active means well fitted curve in either direction with a large enough effect (not every such curve was filed as active); inconclusive means small, poorly fitted or top-dose-only effect, or another doubt; inactive means flat fitted curve, though single readings scatter.
On the % scale 0 is the no-effect control and ±100 the full control effect.

Assay: NFAT Signaling Pathway (AID 444)
Conditions: Jurkat NFAT-bla M1, carbachol, beta-lactamase ratio, 5 h; at 17.2 µM (top of the series) unless noted
From the text: NCGC Assay Overview: The nuclear factor of activated T cells (NFAT) family of transcription factors has been found primarily in most immune system cells and some other non-immune cells. NFAT plays the immunomodulatory role, primarily in T-cell activation and differentiation. NFAT target genes are also involved in the regulation of apoptosis and differentiation in non-immune cell types. The NFAT sequence was engineered to the upstream of the ?-lactamase reporter gene and transfected into Jurkat cells with co-transfection of muscarinic receptor1 [provided by Invitrogen Corp]. When an extracellular stimulus, such as carbachol, binds to the GPCR M1 receptor, it stimulates a signaling cascade that activates NFAT response element and ?-lactamase expression by phosphorylating the NFAT binding protein. This cell based ?-lactamase reporter gene assay can accurately monitor any changes occurring along the NFAT pathway, and can be used for screening small molecule inhibitor or activator upon activation by carbachol EC50 concentration. A small molecular library were screened in a titration series resulting in AC50s (can be either IC50s or EC50s).
NCGC Assay Protocol Summary: The cells were prepared in RPMI 1640 medium containing 0.1% dialyzed FBS and 25 mM HEPES at 1.6 x 10^6cell/ml. The assay was performed in 1536-well plate format as follows: 5 ul of cell preparation 23 nl of compounds 1ul of carbachol (final concentration 1 uM) Briefly centrifuge the plates and incubate at 37 °C for 5 hours 1 ul of CCF4 dye mixture Incubate the plates at RT for 1 hour Read the plate in EnVision plate reader (Ex= 405nm, and Em1=460nm and Em2=530nm). The %Activity was determined from the ratio of 460nm/530nm. Data normalization and AC50 calculations were accomplished using GeneData software.
In the case of CCC(=O)O[C@@]1(C(=O)SCF)[C@@H](C)C[C@H]2[C@@H]3C[C@@H](F)C4=CC(=O)C=C[C@@]4(C)[C@]3(F)[C@@H](O)C[C@]21C, the activity change, negative = inhibition is reported as -22.7%.
C[C@@H](C(=O)O)c1ccc(N2Cc3ccccc3C2=O)cc1 gave an activity change, negative = inhibition of 11.8%.
Work on CC(=O)N[C@H]1[C@@H](O[C@@H](C)C(=O)O)[C@H](O)[C@H](CO)O[C@@H]1O yielded an activity change, negative = inhibition of 4.75%.
In the case of Cc1nccn1C[C@@H]1CCc2c(c3ccccc3n2C)C1=O, the activity change, negative = inhibition is reported as -26.8%.
Clc1cnccn1 showed an activity change, negative = inhibition of -22.8%.
COc1cc(N)c(Cl)cc1C(=O)N[C@H]1CCN(CCCOc2ccc(F)cc2)C[C@H]1OC showed an activity change, negative = inhibition of -12.4%.
With CC(=O)N[C@H](CS)C(=O)O the activity change, negative = inhibition was -2.14% [at 38 µM].
With CCN[C@@H]1CN(CCCOC)S(=O)(=O)c2sc(S(N)(=O)=O)cc21 the activity change, negative = inhibition was -3.14%.
In the case of C=CCSC[C@@H]1Nc2cc(Cl)c(S(N)(=O)=O)cc2S(=O)(=O)N1, the activity change, negative = inhibition is reported as -2.73%.
With CCOC(=O)O[C@@H](C)OC(=O)[C@@H]1N2C(=O)[C@@H](NC(=O)[C@@H](N)c3ccccc3)[C@H]2SC1(C)C the activity change, negative = inhibition was -4.72%.
CCN1CCN(C(=O)N[C@H](C(=O)N[C@@H]2C(=O)N3[C@@H]2SC(C)(C)[C@@H]3C(=O)O)c2ccccc2)C(=O)C1=O gave an activity change, negative = inhibition of -2.87%.
O=C(/C=C\C=C/c1ccc2c(c1)OCO2)N1CCCCC1 gave an activity change, negative = inhibition of -3.46%.
Cc1noc(C)c1-c1nc(Nc2ccncc2)c2ccccc2n1 showed an activity change, negative = inhibition of -11.9% [at 7.69 µM].
Molecule CCCC(=O)Nc1ncnc2c1ncn2[C@@H]1O[C@H]2COP(=O)(O)O[C@@H]2[C@@H]1OC(=O)CCC has an activity change, negative = inhibition of 16.7%.
Work on CC(=O)Nc1cc2ccccc2oc1=O yielded an activity change, negative = inhibition of -6.5%.
With CC(=O)O[C@]1(C(C)=O)CC[C@@H]2[C@@H]3C=C(C)C4=CC(=O)CC[C@@]4(C)[C@H]3CC[C@]21C the activity change, negative = inhibition was -7.69%.
With Cc1c(C)c2c(c(C)c1O)CC[C@@](C)(C(=O)O)O2 the activity change, negative = inhibition was 9.85%.
CO/N=C(\C(=O)N[C@@H]1C(=O)N2C(C(=O)O)=C(COC(N)=O)CS[C@@H]12)c1ccco1 showed an activity change, negative = inhibition of 6.11%.
For C[C@H](CCC(=O)O)[C@H]1CC[C@@H]2[C@H]3[C@@H](CC[C@@]21C)[C@]1(C)CC[C@H](O)C[C@@H]1C[C@@H]3O, the activity change, negative = inhibition was -6.74%.
Molecule NC(=O)N/N=C\c1ccc([N+](=O)[O-])o1 has an activity change, negative = inhibition of -5.34%.
COc1ccc2c3c([nH]c2c1)[C@@H]1C[C@@H]2[C@@H](C[C@H](O)[C@H](OC)[C@H]2C(=O)O)CN1CC3 showed an activity change, negative = inhibition of -14.4%.
Molecule CO[C@H]1[C@@H](OC(N)=O)[C@H](O)[C@@H](Oc2ccc3c(O)c(NC(=O)c4ccc(O)c(CC=C(C)C)c4)c(=O)oc3c2C)OC1(C)C has an activity change, negative = inhibition of -13.7%.
For CC(=O)O[C@H]1C[C@@]2(C)[C@H](C[C@@H](O)[C@H]3[C@@]4(C)CC[C@@H](O)[C@@H](C)[C@H]4CC[C@@]32C)C1=C(CCC=C(C)C)C(=O)O, the activity change, negative = inhibition was -11.2%.
O=C(N[C@@H](CO)[C@@H](O)c1ccc([N+](=O)[O-])cc1)C(Cl)Cl gave an activity change, negative = inhibition of -12.6%.
In the case of Cc1cccc(C)c1NC(=O)[C@H](C)N, the activity change, negative = inhibition is reported as -7.54%.
In the case of CC1(C)S[C@@H]2[C@H](NC(=O)C(N)c3ccccc3)C(=O)N2[C@H]1C(=O)O (stereo not given in full), the activity change, negative = inhibition is reported as -1.78%.
In the case of NCC[C@H](O)C(=O)N[C@H]1C[C@@H](N)[C@@H](O[C@H]2O[C@@H](CN)[C@@H](O)[C@@H](O)[C@@H]2O)[C@@H](O)[C@@H]1O[C@H]1O[C@@H](CO)[C@@H](O)[C@@H](N)[C@@H]1O, the activity change, negative = inhibition is reported as -4.44%.
C[C@@]12C=CC(=O)C=C1CC[C@H]1[C@H]3CC[C@](O)(C(=O)CO)[C@]3(C)CC(=O)[C@@H]12 showed an activity change, negative = inhibition of -19.6%.
CCC[C@H]1C[C@H](C(=O)N[C@H]([C@@H]2O[C@H](SC)[C@@H](O)[C@H](O)[C@@H]2O)[C@H](C)O)N(C)C1 showed an activity change, negative = inhibition of -5.24%.
For COc1ccccc1OC[C@H](O)CO, the activity change, negative = inhibition was -3.75%.
Cc1cn([C@@H]2C[C@H](N=[N+]=N)[C@H](CO)O2)c(=O)[nH]c1=O gave an activity change, negative = inhibition of -2.1%.
For C[C@H](C(=O)O)c1cccc(Oc2ccccc2)c1, the activity change, negative = inhibition was 4.26%.
In the case of COC(=O)C1=C(C)NC(C)=C(C(=O)OC(C)C)[C@H]1c1cccc2nonc12, the activity change, negative = inhibition is reported as -22.3%.
In the case of CN(C)c1ccc(-c2nccc(NCc3ccccc3)n2)cc1, the activity change, negative = inhibition is reported as -14.3% [at 7.69 µM].
In the case of NS(=O)(=O)c1cc2c(cc1Cl)N[C@@H](C(Cl)Cl)NS2(=O)=O, the activity change, negative = inhibition is reported as -8.61%.
C[C@H]1[C@@H](O)[C@@H](C)\C=C/C=C\C=C/C=C\C=C/C=C\C=C/[C@@H](O[C@H]2O[C@@H](C)[C@@H](O)[C@@H](N)[C@@H]2O)C[C@@H]2O[C@](O)(C[C@@H](O)C[C@@H](O)[C@@H](O)CC[C@@H](O)C[C@@H](O)CC(=O)O[C@H]1C)C[C@@H](O)[C@H]2C(=O)O (stereo in doubt) gave an activity change, negative = inhibition of -11.5%.
With CC1=CC(=O)C2=C(C)CC[C@@H]3[C@@H](OC(=O)[C@H]3C)[C@H]12 the activity change, negative = inhibition was -23.2%.
For C[C@@H](Cc1cccc(C(F)(F)F)c1)NCCOC(=O)c1ccccc1, the activity change, negative = inhibition was -24.1%.
With CC1(C)S[C@@H]2[C@H](NC(=O)COc3ccccc3)C(=O)N2[C@H]1C(=O)O (tested in a mixture with another compound) the activity change, negative = inhibition was -7.06%.
In the case of CCN1CCC[C@@H](OC(=O)C(c2ccccc2)c2ccccc2)C1, the activity change, negative = inhibition is reported as -80.8% (active).
